Laboratory results as given in PubChem BioAssay (NCI).
This is part of a sample that, as a whole, favours compounds with a hit. Of some 79,000 tested, about 15% had one in any assay. Unmarked numbers belong to inactive results. Calls of active or inactive are those of the source. Rule as the data show it: active = growth inhibition above about 70%; inactive = the rest.

Key:
[1] = NCI Yeast Anticancer Drug Screen. Data for the rad50 strain (AID 155);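 also: 0% = growth of vehicle-only cultures of the same strain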; settings: S. cerevisiae rad50 strain growth inhibition, hits give high values
Summary of the method: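 Relative growth inhibition (compound vs vehicle) was measured in yeast with a defined repair-gene alteration.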

[2] = NCI Yeast Anticancer Drug Screen. Data for the mec2-1 strain (AID 157); settings: S. cerevisiae mec2-1 strain, hits give high values
Summary of the method: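 Each compound was tested on mec2-1 yeast, a strain altered in DNA damage repair or cell cycle control. Growth inhibition is reported relative to vehicle.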

[3] = NCI Yeast Anticancer Drug Screen. Data for the sgs1 mgt1 strain (AID 161);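 also: 0% = growth of cultures given vehicle only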; settings: S. cerevisiae sgs1 mgt1 strain, hits give high values
Summary of the method: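 Genetically altered yeast, compound exposure, growth inhibition relative to vehicle.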

[4] = NCI Yeast Anticancer Drug Screen. Data for the cln2 rad14 strain (AID 165);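 also: 0% = growth equal to vehicle treated cultures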; settings: S. cerevisiae cln2 rad14 strain, hits give high values
Summary of the method: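 Test compounds were added to cln2 rad14 yeast cultures; inhibition of growth was then determined by comparison with vehicle treatment.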

[5] = NCI Yeast Anticancer Drug Screen. Data for the bub3 strain (AID 167); settings: S. cerevisiae bub3 mutant strain, hits give high values
Summary of the method: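 Screening used yeast with an engineered genetic alteration affecting cell cycle control. Compound-exposed cultures were compared with vehicle cultures, and reduced growth was taken as inhibition.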

[6] = NCI Yeast Anticancer Drug Screen. Data for the mlh1 rad18 strain (AID 175); settings: S. cerevisiae mlh1 rad18 strain growth inhibition, hits give high values
Summary of the method: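 Inhibition values reflect reduced growth of mutant yeast versus vehicle-treated controls following compound exposure; the mutations affect DNA damage repair.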

[7] = at 5.0 µM (retest, dose inferred, filed as 0.5)
[8] = at 50.0 µM (retest, dose inferred, filed as 5.0)

Row | SMILES | growth inhibition [1, 7] | growth inhibition [1, 8] | growth inhibition ([1]; at 50.0 µM) | growth inhibition [2, 7] | growth inhibition [2, 8] | growth inhibition ([2]; at 50.0 µM) | growth inhibition [3, 7] | growth inhibition [3, 8] | growth inhibition ([3]; at 50.0 µM) | growth inhibition [4, 7] | growth inhibition [4, 8] | growth inhibition ([4]; at 50.0 µM) | growth inhibition [5, 7] | growth inhibition [5, 8] | growth inhibition ([5]; at 50.0 µM) | growth inhibition [6, 7] | growth inhibition [6, 8] | growth inhibition ([6]; at 50.0 µM)
1 | O=C1CNC(=O)c2cc(Cl)ccc2N1 | 46% | 45% | -8.75% | 25% | 32% | -26.1% | 34% | 44% | 8.6% | 28% | 29% | 13.9% | 34% | 67% | 40.1% | 44% | 42% | -2.1%
2 | O=C1c2c(F)c(F)c(F)c(F)c2SC2=NCCN12 | 2% | 99% (active) | 78.4% (active) | -4% | 98% (active) | 80.4% (active) | -10% | 97% (active) | 76.5% (active) | -23% | 98% (active) | 76.8% (active) | -31% | 99% (active) | 83.2% (active) | 11% | 98% (active) | 78.7% (active)
3 | O=C(CCc1ccccc1)COC(=O)c1ccc([N+](=O)[O-])cc1 | -13% | -14% | -10.4% | -2% | -25% | 3.45% | -6% | 8% | -3.6% | -26% | -14% | 10.9% | -1% | -7% | 55% | -15% | -23% | 16.4%
4 | O=S(=O)(C#Cc1ccccc1)c1ccccc1 | 12% | 98% (active) | 99.4% (active) | -11% | 99% (active) | 99.5% (active) | 24% | 99% (active) | 99.4% (active) | 7% | 99% (active) | 99.2% (active) | 3% | 98% (active) | 99.1% (active) | 16% | 99% (active) | 99% (active)
5 | CC/C(=N\OC(=O)Nc1ccccc1)c1ccc(OC(=O)Nc2ccccc2)cc1 | 4% | 22% | 60.5% | -7% | 58% | 55% | 2% | 46% | 76.8% (active) | -4% | 7% | 49.6% | 1% | 48% | 33.1% | 2% | 24% | 76.1% (active)
6 | BrCC(Br)Cc1ccc2c(c1)OCO2 (configuration not stated) | 5% | 30% | 20.8% | 2% | 25% | -7.35% | 3% | 60% | 49.4% | 6% | 21% | -21.6% | 14% | 39% | 4.7% | -1% | 84% (active) | 56.9%
7 | Nc1nnc2nc(CC(=O)c3ccc([N+](=O)[O-])cc3)c(CC(=O)c3ccc([N+](=O)[O-])cc3)nn12 | 6% | -3% | 3.7% | 15% | 15% | 19.2% | 6% | 2% | 11.8% | 4% | 4% | 43.1% | 6% | 1% | 0.8% | 4% | 26% | 3.05%
8 | O=C(CCCl)Nc1ccc(CCC(=O)c2ccccc2NC(=O)CCCl)cc1 | -10% | 23% | 69.2% | -9% | -4% | 64.4% | -7% | 59% | 81.8% (active) | -24% | -22% | 27.9% | -8% | 19% | 10.8% | -11% | -6% | 54.3%
9 | COc1cc(CC(=O)O)c(Cc2ccc3c(c2)Cc2ccccc2-3)cc1OC | -7% | 94% (active) | 49% | 4% | 77% (active) | 53.5% | -1% | 92% (active) | 52.1% | 6% | 91% (active) | 88.7% (active) | -7% | 95% (active) | 94.5% (active) | 2% | 88% (active) | 47.6%
